RAM inhibit – inhibitors of the yeast RAM network, primary screen, dse1pr::URA3 reporter, 5-FOA selection; S. cerevisiae dse1pr::URA3 reporter, 5-FOA growth OD615, 2 d; analog-sensitive cbk1-as2 kinase mutant strain; actives 1.8% (n = 190,000); inhibition, % at 50 µM;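 active = inhibition above a set limit, 3 SD over mean compound inhibition, cut at about 8.4% in these data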;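 note: 0% = DMSO-only wells with no growth and 100% = 10 µM 1-NA-PP1 full growth; inhibition rescues growth on 5-FOA so higher OD means more RAM inhibition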
WT yeast gro inh – growth inhibition of WT strain, primary screen, mitochondrial fusion inhibitor project, WT and mutant strains, chemical genetic | mitochondrial fusion phenotypic screen | inhibition, % at 10 µM | actives 2.1% (n = 190,000) | AID 1362, 2008; in the data active = inhibition above about 58%; tested in S. cerevisiae
CHOP inh – inhibitors of CHOP promoter induction, primary screen, cell-based, unfolded protein response, luciferase reporter | inhibition, % at 10 µM | actives 3.8% (n = 220,000) | CHO-K1 CHOP-promoter luciferase, tunicamycin-induced, 15-18 h;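 active = compounds that reduced the stress-induced luciferase reporter signal by more than about 70% of percent inhibition, limit read from the data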;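 note: 0% = tunicamycin plus vehicle and 100% = wells without tunicamycin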
L major viab – Leishmania major promastigote growth inhibition, primary screen. inhibition, % at 10 µM. Leishmania major promastigotes, resazurin fluorescence viability. actives 9% (n = 200,000); in the data active = inhibition above about 50%;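 note: promastigotes grown with compound for 44 hours at 28 °C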
Active calls of the source: *; . = not tested or not shown. In the library only some 13% were active in any assay of this set; here they are far more common.

SMILES	RAM inhibit	WT yeast gro inh	CHOP inh	L major viab
CCc1ccc(OCC(=O)NCCN(C)C)c(Br)c1	0.9	8.3	3.6	95.6*
Cc1cc(=O)[nH]n(CCO)c1=O	.	.	28.6	.
C=CCNC(=O)COc1cc(C)ccc1C	0.9	-10.2	48.6	48.3
Cc1ccc(C(C[N+](=O)[O-])c2c(N)n(C)c(=O)n(C)c2=O)cc1 (centres undefined)	.	.	-84.9	.
N/C(=N\OC(=O)Cc1ccc(-c2ccccc2)cc1)c1ccccn1	1.8	61.6*	11.9	-2.9
CCn1c(=O)cc(OCC(=O)N2CCc3ccccc32)c2ccccc21	5.0	2.0	85.3*	-7.1
CCOCCCNS(=O)(=O)c1ccc(NC(=O)C2CC(=O)N(c3ccc(C)cc3)C2)cc1 (centres undefined)	3.8	2.6	10.6	-2.9
Cc1cc([N+](=O)[O-])nn1CCCC(=O)Nc1cccc(Cl)c1Cl	0.9	17.8	2.2	-0.8
CC(C)OP(=O)(OC(C)C)C(NC(=O)c1ccccc1Br)C(N)=O (centres undefined)	.	.	4.1	.
COc1ccc(CCn2c(N)c(S(=O)(=O)c3cccs3)c3nc4ccccc4nc32)cc1OC	8.4*	0.5	25.7	29.4
Fc1ccccc1C1c2[nH]c3ccccc3c2CCN1Cc1ccoc1 (centres undefined)	0.8	32.2	59.9	7.4
COc1cccc(C(C(=O)NC(C)(C)C)N(Cc2ccco2)C(=O)CCC(=O)Nc2cc(C)on2)c1OC (centres undefined)	1.4	17.7	29.1	-6.4
CC(C)n1c2ccccc2c2nnc(SCC(=O)OCN3C(=O)c4ccccc4C3=O)nc21	3.0	-10.0	90.5*	-2.8
CCN1C(=O)C(CC(=O)Nc2ccc(OC)cc2)N(Cc2cccnc2)C1=S (centres undefined)	0.7	.	12.4	-3.5
O=C(NNc1cccc(Cl)n1)Nc1cccc(Cl)c1	4.0	17.1	12.3	97.1*
COC(=O)c1ccccc1NC(=O)Cn1c(=O)n(Cc2ccccc2)c(=O)c2c(C)c(C)sc21	3.4	17.5	67.0	89.1*
COC(=O)c1cc(N=Nc2sc(N)nc2C)cc(C(=O)OC)c1	.	.	80.2*	.
C=CCc1cccc(/C=N/NC(=O)c2ccccc2OC)c1O	1.3	8.1	-36.8	98.4*
CCC(C)NC(=S)N(CCc1ccccc1)Cc1cc2cc(OC)c(OC)cc2[nH]c1=O (centres undefined)	0.1	11.5	27.2	32.8
CCOC(=O)c1ccc(NC(=S)N(CCCN2CCCC(C)C2)Cc2cccs2)cc1 (centres undefined)	1.9	-1.5	42.5	96.9*
CCOC(=O)C1C(=O)NC(c2ccccc2)=NC1c1ccc(Cl)cc1 (centres undefined)	0.2	12.8	29.8	8.3
Cc1cc(C)cc(NC(=S)N(Cc2cccc(Br)c2)CC2CCC(C(=O)O)CC2)c1 (centres undefined)	6.6	18.8	-11.8	2.6
O=C(N=Nc1c(O)[nH]c2ccc(Br)cc12)c1ccccc1-n1cccc1	2.4	83.3*	53.3	24.3
COC(=O)c1cc(NC(=O)CN2CCOCC2)cc(C(=O)OC)c1	-0.6	-1.5	4.1	0.8
CC1CC(C)(C)NC(=S)N1CCCC(=O)N1CCN(c2ccc(F)cc2)CC1 (centres undefined)	-0.1	4.9	20.0	82.5*
SMILES	RAM inhibit	WT yeast gro inh	CHOP inh	L major viab
C/C(CC(=O)Nc1cccc(Cl)c1Cl)=N\NC(=O)c1ccccc1C	0.4	9.5	1.7	15.3
CCOC(=O)c1c(N)sc2c1CCC(CC)C2 (centres undefined)	-0.6	8.3	76.6*	-2.9
CCOC(=O)c1c(C)[nH]c(C(=O)Cn2nnc(-c3ccccc3Cl)n2)c1C	3.6	-5.3	24.4	2.2
CSc1nnc(Cn2c(=O)sc3ccccc32)n1CCc1ccccc1	8.9*	15.1	22.3	-3.0
Cc1ccc2[nH]c(=O)c3cc(C(=O)N(CCCOC(C)C)Cc4ccco4)sc3c2c1	6.2	21.4	35.5	75.0*
COc1ccc(/C=C2\CCc3ccccc3C2=O)cc1CN1CCOCC1	.	.	-9.2	.
CCn1c(CNC(=O)Cc2ccc(OC)cc2)nnc1SCC(=O)c1ccccc1	0.9	0.0	-1.4	-4.0
CCCCNc1oc(-c2cccs2)nc1S(=O)(=O)c1ccccc1	9.5*	-9.3	49.9	13.6
Cc1c(C(N)=O)sc(N)c1C(=O)OC(C)C	0.7	-5.9	15.4	-6.0
CCOc1ccccc1NC(=O)c1cc(C(=O)Nc2ccccc2OCC)cc(N2C(=O)CCC2=O)c1	5.5	8.5	31.5	-3.2
